Results on 18 molecules are retold here after PubChem BioAssay (NCATS).

Records with an inconclusive call do not appear. Calls of active or inactive are those of the source. Unless noted, calls come from the whole dose curve; as a rule, active = well fitted curve in the direction sought with a large enough effect; inconclusive = small, poorly fitted or top-dose-only effect, or another doubt; inactive = no such curve, though single readings can be large; an effect the other way counts as inactive or inconclusive.

A short description of experiment [1]: Primary qHTS for small molecule stabilizers of the endoplasmic reticulum resident proteome: Secreted ER Calcium Modulated Protein (SERCaMP) assay (AID 1508630). Note: % is set by controls: 0 for no effect and ±100 for the full control effect. Summed up:
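GLuc-SERCaMP-expressing SH-SY5Y cells, pretreated 16 h with compound, are challenged with thapsigargin to empty ER calcium stores; after 4 h, coelenterazine is added directly to the medium and luminescence is imaged.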

Experiment [2] has as its target Lysosomal acid glucosylceramidase (Homo sapiens) (UniProt P04062). Description: Glucocerebrosidase-p2 (AID 348; in the data active = potency below about 10 µM; note: potency is the fitted concentration of half-maximal effect). The following applies: purified GBA, blue fluorogenic substrate, 40 min. Summed up:
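Compounds titrated from 0.6 nM upwards against 0.2 nM enzyme in pH 5.9 citric acid/KH2PO4, taurocholate, tween-20; blue fluorogenic substrate 80 uM, 40 min room temperature, stopped and read Ex 365/Em 440 for AC50.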

Experiment [3] can be described thus: AP1 Signaling Pathway (AID 357; active = well fitted curve in either direction with a large enough effect, not every such curve was filed as active; note: % is set by controls: 0 for no effect and ±100 for the full control effect). To be noted: ME-180 AP-1-bla reporter, EGF-induced, beta-lactamase ratio, 5 h; at 7.69 µM (top of the series) unless noted. Put shortly:
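AP-1-bla ME-180 cells with beta-lactamase reporter under AP-1 response element, stimulated with EC50 EGF; compounds titrated, 5 hours at 37 degrees Celsius. CCF4 read at 460/530 nm ratio; positive and negative modulators judged by AC50.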

Experiment [4] addresses Cytochrome P450 1A2 (Homo sapiens) (UniProt P05177). Put plainly: p450-cyp1a2 (AID 410; calls by dose curve; note: potency is the fitted concentration of half-maximal effect;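 for activity change, negative = inhibition: -100% = full effect of reference inhibitor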). Put shortly:
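Luminescent readout of luciferin formed from Luciferin-ME by human CYP1A2; data normalized against complete inhibition by 57 uM furafylline. Enzyme 20nM, substrate 100uM at Km, 100mM KPO4 buffer, 60 min reaction at room temperature.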

Experiment [5] in a line: NFAT Signaling Pathway (AID 444; active = well fitted curve in either direction with a large enough effect, not every such curve was filed as active;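 note: carbachol stimulus at about its EC50 of 1 µM final; % is set by controls: 0 for no effect and ±100 for the full control effect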). The following applies: Jurkat NFAT-bla M1, carbachol, beta-lactamase ratio, 5 h; at 7.69 µM (top of the series) unless noted. Put shortly: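 Read-out: CCF4 FRET ratio (460 nm/530 nm) after 1 h RT dye loading, used for %activity and AC50 from titration series. Cells: Jurkat NFAT-β-lactamase/M1 line, treated with compound plus 1 uM carbachol for 5 h, 37 °C.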

Experiment [6] in a line: Stat Signaling Pathway (AID 446; active = well fitted curve in either direction with a large enough effect, not every such curve was filed as active;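 note: ME-180 cervical cancer cells given 40 pM IL-6 alongside compound; SIE-controlled beta-lactamase reporter measured as 460/530 nm FRET emission ratio; % is set by controls: 0 for no effect and ±100 for the full control effect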). To be noted: ME-180 SIE beta-lactamase reporter, IL-6 stimulated, 5 h; at 7.69 µM (top of the series) unless noted. Put shortly: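 ME-180 cells carrying a SIE-driven beta-lactamase reporter are stimulated with 40 pM IL-6 for 5 h at 37C in the presence of compound. The 460/530 nm FRET substrate ratio is read after 2.5 h at RT. Data are normalised to 300 pM IL-6 and to 125 nM JAK inhibitor controls.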

In experiment [7] the target is Glucocorticoid receptor (Homo sapiens) (UniProt P04150). Description: GR-EFC Redistribution (AID 451; calls by dose curve; note: potency is the fitted concentration of half-maximal effect). The following applies: CHO-K1 GR-EFC translocation, beta-gal luminescence, 2 h. Put shortly: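 Translocation of GR-ED fusion to nuclear EA restores b-gal, read by luminescence after 1 h room-temperature detection. Engineered CHO-K1 biosensor cells, 1,000/well, exposed 2 h at 37 C to titrations up to 46 uM final.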

Experiment [8] addresses 3',5'-cyclic-AMP phosphodiesterase 4B (Homo sapiens) (UniProt Q07343). Put plainly: qHTS Assay for Inhibitors of PDE-IV (AID 607; active = well fitted activation curve with a large enough effect in the main read-out, with a control signal flat, not every such curve was filed as active; note: % of control where 0% means no effect). Put shortly:
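HEK293 ACTOne cells with CNG channel (1000/well), endogenous PDE4; membrane potential dye, compounds up to 22.9 uM final. Fluorescence Ex 535/Em 590; RO 20-1724 (100 uM final) as reference.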
Background: qHTS replaces the single test concentration by a dilution series.

Experiment [9] is described as follows: qHTS Assay for Lipid Storage Modulators (AID 1519; calls by dose curve). To be noted: Drosophila S3 cells, BODIPY lipid droplet/cell ratio, laser cytometry, cells loaded with oleic acid; for activity change, negative = inhibition: at 57.5 µM (top of the series). Summed up:
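Cells seeded at 5,000 per well were treated with compounds over a concentration series and loaded with oleic acid (400 uM, as added). Lipid droplet fluorescence (488 nm excitation, 500-530 nm channel) was read by laser-scanning cytometry and normalized to 20 uM Triacsin C.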

Experiment [10] has as its target Rap guanine nucleotide exchange factor 3 (Homo sapiens) (UniProt O95398). Put plainly: Confirmatory qHTS for agonist of cAMP-regulated guanine nucleotide exchange factor 3 (EPAC1) (AID 1645881).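 Note: EPAC1 catalysed release of BODIPY-GDP from Rap1B seen as fluorescence loss; 100% = effect of cAMP agonist control; nearly all actives have a fitted effect of over 75% in size.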
In experiment [11] the target is Rap guanine nucleotide exchange factor 4 (Homo sapiens) (UniProt Q8WZA2). Description: Confirmatory qHTS for agonist of cAMP-regulated guanine nucleotide exchange factor 4 (EPAC2) (AID 1645884).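 Note: nucleotide exchange releases bodipy-GDP from Rap1 and this lowers its fluorescence; % is set by controls: 0 for no effect and ±100 for the full control effect; nearly all actives have a fitted effect of over 65% in size.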
Experiment [12] shares this target. Description: Confirmatory qHTS for antagonist of cAMP-regulated guanine nucleotide exchange factor 4 (EPAC2) (AID 1645885). Note: nearly all actives have a fitted effect of over 25% in size. Note: potency is the fitted concentration of half-maximal effect.
Experiment [13] addresses Cytochrome P450 3A4 (Homo sapiens) (UniProt P08684). Put plainly: qHTS Assay for Activators of Cytochrome P450 3A4 (AID 885). Note: nearly all actives have a fitted effect of over 65% in size. Note: potency is the fitted concentration of half-maximal effect. Summed up:
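Human CYP3A4 (20 nM) with Luciferin-PPXE at 25 uM (its KM) in 200 mM KPO4; 10 min compound preincubation, then NADPH regeneration and 60 min reaction at RT. Luciferin read by luminescence; normalized to 57 uM ketoconazole full inhibition.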

The target is the same in experiment [14]. Description: qHTS Assay for Inhibitors and Substrates of Cytochrome P450 3A4 (AID 884). Note: % is set by controls: 0 for no effect and ±100 for the full control effect; nearly all actives have a fitted effect of over 50% in size. Put shortly: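 20 nM human CYP3A4 with 25 uM Luciferin-PPXE (at KM) in 200 mM KPO4, preincubated 10 min with compound; NADPH regeneration started a 60 min RT reaction. Luciferin detected by luminescence, normalized to 57 uM ketoconazole as full inhibition.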
The target in experiment [15] is Mitogen-activated protein kinase 10 (Mus musculus) (UniProt Q61831). Description: JNK3 AlphaScreen Assay (AID 530; active = well fitted curve in either direction with a large enough effect, not every such curve was filed as active). Summed up:
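Compound titrations were preincubated 15 minutes at room temperature with substrate, antibody and pre-activated JNK3-containing HepG2 lysate. Reactions were started with 10 uM ATP and stopped with EDTA-containing bead buffer for AlphaScreen detection.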
On the technique in general: Bead proximity is the source of the signal in Alpha formats.

The mark [16] stands for this setting: measured here: cell count channel max response.
[17] abbreviates: measured here: lipid channel max response.

Chain of Rap guanine nucleotide exchange factor 4 (Homo sapiens) (Q8WZA2 whole entry, looked up): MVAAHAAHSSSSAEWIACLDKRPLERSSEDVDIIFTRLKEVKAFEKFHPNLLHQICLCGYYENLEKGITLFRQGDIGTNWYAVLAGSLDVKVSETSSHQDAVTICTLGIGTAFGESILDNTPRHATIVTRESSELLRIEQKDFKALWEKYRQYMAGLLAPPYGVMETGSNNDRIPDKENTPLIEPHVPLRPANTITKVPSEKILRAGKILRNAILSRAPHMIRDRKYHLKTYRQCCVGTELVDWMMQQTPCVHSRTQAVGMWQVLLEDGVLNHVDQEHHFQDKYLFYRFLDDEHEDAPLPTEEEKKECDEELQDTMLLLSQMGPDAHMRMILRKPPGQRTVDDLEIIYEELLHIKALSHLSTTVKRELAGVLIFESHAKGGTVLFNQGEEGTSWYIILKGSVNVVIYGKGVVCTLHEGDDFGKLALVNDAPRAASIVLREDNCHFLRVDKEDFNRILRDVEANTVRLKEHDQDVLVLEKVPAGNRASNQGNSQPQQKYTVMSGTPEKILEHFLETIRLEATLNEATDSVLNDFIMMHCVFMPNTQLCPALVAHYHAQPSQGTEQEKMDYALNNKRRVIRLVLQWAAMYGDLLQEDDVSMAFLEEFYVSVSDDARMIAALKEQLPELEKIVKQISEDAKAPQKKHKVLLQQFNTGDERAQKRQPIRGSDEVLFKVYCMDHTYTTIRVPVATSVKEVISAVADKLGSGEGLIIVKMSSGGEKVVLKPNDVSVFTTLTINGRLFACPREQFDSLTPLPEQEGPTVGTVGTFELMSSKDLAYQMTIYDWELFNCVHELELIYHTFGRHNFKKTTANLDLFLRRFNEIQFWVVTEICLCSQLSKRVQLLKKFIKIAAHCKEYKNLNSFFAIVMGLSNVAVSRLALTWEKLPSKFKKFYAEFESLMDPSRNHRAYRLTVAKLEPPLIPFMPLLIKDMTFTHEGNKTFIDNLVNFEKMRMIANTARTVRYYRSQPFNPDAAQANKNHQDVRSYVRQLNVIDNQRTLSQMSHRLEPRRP
Chain of Cytochrome P450 3A4 (Homo sapiens) (P08684 whole entry, looked up): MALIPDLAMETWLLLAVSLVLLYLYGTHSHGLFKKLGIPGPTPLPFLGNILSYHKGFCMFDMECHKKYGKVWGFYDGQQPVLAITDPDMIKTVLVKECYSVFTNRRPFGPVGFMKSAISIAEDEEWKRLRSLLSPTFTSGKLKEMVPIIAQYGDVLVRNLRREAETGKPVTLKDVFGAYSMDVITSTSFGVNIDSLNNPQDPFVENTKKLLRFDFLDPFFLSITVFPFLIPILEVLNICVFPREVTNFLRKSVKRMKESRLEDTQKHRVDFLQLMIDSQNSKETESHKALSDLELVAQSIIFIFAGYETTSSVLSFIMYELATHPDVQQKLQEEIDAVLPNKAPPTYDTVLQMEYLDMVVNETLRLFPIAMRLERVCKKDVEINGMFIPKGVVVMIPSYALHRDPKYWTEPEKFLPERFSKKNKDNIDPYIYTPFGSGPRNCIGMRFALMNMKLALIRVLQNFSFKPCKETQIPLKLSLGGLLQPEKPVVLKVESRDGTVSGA
Chain of Glucocorticoid receptor (Homo sapiens) (P04150 whole entry, looked up, the tested form may be a part): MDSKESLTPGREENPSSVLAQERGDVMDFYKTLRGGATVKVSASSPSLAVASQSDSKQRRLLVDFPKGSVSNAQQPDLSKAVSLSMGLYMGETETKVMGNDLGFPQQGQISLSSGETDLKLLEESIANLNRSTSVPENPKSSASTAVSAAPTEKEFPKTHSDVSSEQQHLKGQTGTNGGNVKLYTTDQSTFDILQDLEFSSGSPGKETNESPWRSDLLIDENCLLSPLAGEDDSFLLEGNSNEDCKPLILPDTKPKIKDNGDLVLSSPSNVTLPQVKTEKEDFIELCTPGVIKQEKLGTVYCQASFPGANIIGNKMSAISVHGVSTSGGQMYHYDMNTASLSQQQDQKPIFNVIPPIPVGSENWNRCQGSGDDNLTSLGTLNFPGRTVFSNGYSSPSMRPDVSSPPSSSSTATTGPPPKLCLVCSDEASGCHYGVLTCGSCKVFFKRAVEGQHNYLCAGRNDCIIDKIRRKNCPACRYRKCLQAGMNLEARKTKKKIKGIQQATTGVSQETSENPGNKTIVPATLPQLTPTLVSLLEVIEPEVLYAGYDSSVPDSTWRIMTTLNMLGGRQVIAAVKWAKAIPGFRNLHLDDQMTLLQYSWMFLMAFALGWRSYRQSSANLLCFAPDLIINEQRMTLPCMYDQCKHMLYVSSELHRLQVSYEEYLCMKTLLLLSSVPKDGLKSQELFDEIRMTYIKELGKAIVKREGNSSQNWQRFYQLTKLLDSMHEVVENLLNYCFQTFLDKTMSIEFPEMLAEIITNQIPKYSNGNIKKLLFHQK
Chain of 3',5'-cyclic-AMP phosphodiesterase 4B (Homo sapiens) (Q07343 whole entry, looked up): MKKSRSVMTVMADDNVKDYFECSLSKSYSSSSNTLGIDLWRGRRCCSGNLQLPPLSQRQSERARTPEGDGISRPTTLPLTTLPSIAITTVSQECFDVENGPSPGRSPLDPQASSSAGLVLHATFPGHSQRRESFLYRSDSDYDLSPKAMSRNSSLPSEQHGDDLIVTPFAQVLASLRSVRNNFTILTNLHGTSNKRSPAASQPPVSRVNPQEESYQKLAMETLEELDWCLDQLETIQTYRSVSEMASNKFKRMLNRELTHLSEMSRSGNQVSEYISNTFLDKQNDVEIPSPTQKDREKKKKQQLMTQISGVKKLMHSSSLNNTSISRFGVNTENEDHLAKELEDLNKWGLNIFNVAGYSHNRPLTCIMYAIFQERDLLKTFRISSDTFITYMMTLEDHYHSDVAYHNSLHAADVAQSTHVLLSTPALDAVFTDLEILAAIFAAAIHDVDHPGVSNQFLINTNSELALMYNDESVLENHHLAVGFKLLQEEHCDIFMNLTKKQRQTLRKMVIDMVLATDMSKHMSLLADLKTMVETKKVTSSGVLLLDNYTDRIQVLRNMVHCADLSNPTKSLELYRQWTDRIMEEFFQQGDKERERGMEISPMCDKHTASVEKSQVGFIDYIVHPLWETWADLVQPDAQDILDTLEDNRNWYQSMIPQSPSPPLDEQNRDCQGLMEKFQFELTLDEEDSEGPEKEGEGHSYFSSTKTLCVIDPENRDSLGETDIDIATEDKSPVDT
Chain of Lysosomal acid glucosylceramidase (Homo sapiens) (P04062 whole entry, looked up): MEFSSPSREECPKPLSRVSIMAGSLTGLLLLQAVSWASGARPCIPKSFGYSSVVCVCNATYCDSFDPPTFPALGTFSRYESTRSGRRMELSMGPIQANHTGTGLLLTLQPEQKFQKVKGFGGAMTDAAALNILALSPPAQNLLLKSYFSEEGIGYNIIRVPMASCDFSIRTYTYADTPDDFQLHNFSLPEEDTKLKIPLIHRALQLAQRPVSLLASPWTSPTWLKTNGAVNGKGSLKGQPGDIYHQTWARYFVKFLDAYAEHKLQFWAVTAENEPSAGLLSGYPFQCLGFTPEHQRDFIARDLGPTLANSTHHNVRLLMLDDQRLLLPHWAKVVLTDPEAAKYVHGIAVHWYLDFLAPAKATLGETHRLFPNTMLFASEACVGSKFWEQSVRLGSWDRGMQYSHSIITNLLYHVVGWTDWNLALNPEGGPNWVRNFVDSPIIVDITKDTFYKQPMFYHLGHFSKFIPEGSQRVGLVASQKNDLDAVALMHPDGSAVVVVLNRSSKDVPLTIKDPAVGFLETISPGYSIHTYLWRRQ
Chain of Cytochrome P450 1A2 (Homo sapiens) (P05177 whole entry, looked up): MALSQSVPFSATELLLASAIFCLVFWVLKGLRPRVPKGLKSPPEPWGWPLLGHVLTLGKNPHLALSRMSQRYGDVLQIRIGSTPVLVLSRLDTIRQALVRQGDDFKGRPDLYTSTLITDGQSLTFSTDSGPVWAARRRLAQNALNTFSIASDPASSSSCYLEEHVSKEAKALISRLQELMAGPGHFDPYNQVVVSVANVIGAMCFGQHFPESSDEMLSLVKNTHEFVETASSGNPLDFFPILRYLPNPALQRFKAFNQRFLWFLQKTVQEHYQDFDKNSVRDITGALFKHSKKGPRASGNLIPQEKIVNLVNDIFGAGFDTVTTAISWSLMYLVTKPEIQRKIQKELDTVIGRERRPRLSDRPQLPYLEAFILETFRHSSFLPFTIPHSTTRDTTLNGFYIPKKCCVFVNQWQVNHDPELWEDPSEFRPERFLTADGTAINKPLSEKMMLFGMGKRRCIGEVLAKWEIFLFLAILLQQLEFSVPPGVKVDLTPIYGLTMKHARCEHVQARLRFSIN
Chain of Rap guanine nucleotide exchange factor 3 (Homo sapiens) (O95398 whole entry, looked up): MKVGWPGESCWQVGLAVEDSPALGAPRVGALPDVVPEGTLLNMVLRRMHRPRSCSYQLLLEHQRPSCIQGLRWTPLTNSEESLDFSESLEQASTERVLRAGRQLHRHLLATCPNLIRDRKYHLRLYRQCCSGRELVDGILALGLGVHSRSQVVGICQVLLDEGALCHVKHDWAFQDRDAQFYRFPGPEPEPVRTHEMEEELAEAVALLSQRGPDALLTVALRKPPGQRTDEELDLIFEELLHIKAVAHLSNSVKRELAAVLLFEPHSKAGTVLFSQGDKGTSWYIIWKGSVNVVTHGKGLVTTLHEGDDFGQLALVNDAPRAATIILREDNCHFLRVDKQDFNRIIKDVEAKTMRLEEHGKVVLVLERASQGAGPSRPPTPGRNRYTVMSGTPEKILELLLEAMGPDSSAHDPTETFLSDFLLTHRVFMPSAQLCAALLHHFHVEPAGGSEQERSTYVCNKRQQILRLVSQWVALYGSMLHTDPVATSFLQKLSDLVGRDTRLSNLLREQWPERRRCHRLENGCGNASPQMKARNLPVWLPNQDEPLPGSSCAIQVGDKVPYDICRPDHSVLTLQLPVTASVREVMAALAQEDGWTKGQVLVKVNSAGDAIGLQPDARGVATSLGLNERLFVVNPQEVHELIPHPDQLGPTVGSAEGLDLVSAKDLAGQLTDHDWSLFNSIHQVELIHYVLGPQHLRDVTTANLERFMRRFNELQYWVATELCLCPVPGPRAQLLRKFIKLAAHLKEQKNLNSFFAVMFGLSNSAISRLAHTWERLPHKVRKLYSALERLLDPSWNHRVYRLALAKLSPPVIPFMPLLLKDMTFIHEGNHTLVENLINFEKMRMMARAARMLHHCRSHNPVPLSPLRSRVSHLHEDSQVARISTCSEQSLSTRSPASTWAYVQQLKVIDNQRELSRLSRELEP

In the case of `C/C=C/c1ccc(OC(C)[C@@H](O)c2ccc(O)c(OC)c2)c(OC)c1` (some centres undefined), the Potency entry in [1] was “inactive”.

Turning to `CC12CC[C@@](C(=O)O)(C(=O)C1=O)C2(C)C`, the Potency result in experiment [1] is “inactive”.

In the case of `C=C(C(=O)O)[C@@H]1CC[C@@]2(C)CCC[C@](C)(O)[C@@H]2C1`, the Potency entry in experiment [1] is “inactive”.

Turning to `C[C@@H]1Oc2ccccc2C=C1/C=C/C(=O)O`, the Potency result in experiment [1] is “inactive”.

As for `COCC(=O)N1CCC2(CC1)CN(c1ccccn1)C2`, the values for the Potency in [2] and in [7] were > 11.4 µM (inactive) and > 46 µM (inactive), respectively. Also, the activity change, negative = inhibition is -0.233% (inactive) in [3], 1.7% (inactive) in experiment [5] and 1.23% (inactive) in experiment [9]. The Potency result in experiment [4], in experiment [8], in experiment [1] and in experiment [12] was “inactive” each time. Also, the activity, negative = inhibition in experiment [6] was 9.91% (inactive). Also, the max response in experiment [9] (setting [16]) was 1.59%; in experiment [9] (setting [17]) it was 3.63%. Also, the molecule was classed as inactive in experiment [10] and in experiment [11].

For `COc1ccc([C@H]2O[C@@H](c3ccc(OC)c(OC)c3)[C@H](C)[C@@H]2C)cc1OC`, the Potency entry in experiment [1] was “inactive”.

On to `COc1ccc(C(=O)OC2CC3CC[C@H](C2)N3C(C)=O)cc1OC` (some centres undefined), for which, in [1], the Potency result was “inactive”.

As for `COc1cc(C(=O)Oc2ccc3c(OC)c4ccoc4nc3c2OC)cc(OC)c1OC`, the Potency entry in experiment [1] was “inactive”.

In the case of `COc1cc(O)c2c(=O)cc(C)oc2c1CC=C(C)C`, the Potency result in [13] and in experiment [1] was “inactive” each time. Besides, the activity change, negative = inhibition in experiment [9] is 15% (inactive). Moreover, the max response in experiment [9] (setting [16]) came to 7.83%; in experiment [9] (setting [17]), 11.5%. Moreover, the molecule was classed as inactive in experiment [10] and in experiment [11]. Besides, the Potency in [12] is 22.1 µM (active).

As for `O=C(c1cccc(F)c1)N1CCC2(CC1)CN(c1cccc(-c3ccccc3)c1)C2`, the Potency in experiment [2] is > 11.4 µM (inactive); in experiment [4], 12.6 µM (active); in [7], > 46 µM (inactive); in experiment [13] it was 3.16 µM (active). For the same molecule, the activity change, negative = inhibition is -6.1% (inactive) in experiment [3] and -19.2% (inactive) in experiment [9]. In addition, the activity, negative = inhibition in [6] was -13.4% (inactive). For the same molecule, the Potency entry in experiment [8], in [14], in experiment [1] and in experiment [12] was “inactive” in each case. The max response in experiment [9] (setting [16]) is -4.49%; in [9] (setting [17]), -20.8%. Moreover, the molecule was called inactive in experiment [10] and in experiment [11].

Take `C=C[C@@H](C1=CC(=O)C(OC)=C(OC)C1=O)c1ccccc1`: the Potency entry in experiment [1] is “inactive”.

Take `COC1=C[C@@H](C)C2CC3OC(=O)C[C@H]4C(C)=C(OC)C(=O)C([C@@]2(C)C1=O)[C@@]34C` (some centres undefined): the Potency result in experiment [1] is “inactive”.

Regarding `O=C(Oc1ccccc1)N1CCC2(CCCN(c3ccccc3)C2)CC1`, the Potency in experiment [2] was > 11.4 µM (inactive); in experiment [4], 15.8 µM (active); in [7], > 46 µM (inactive). Further, the activity change, negative = inhibition in experiment [3] is 8.28% (inactive); in experiment [9], -26.4% (inactive). In experiment [6], the activity, negative = inhibition was 8.61% (inactive). The outcome in [15], in [10] and in experiment [11] was inactive. The Potency result in experiment [13], in [1] and in experiment [12] was “inactive” each time. For the same molecule, the max response is 17% in experiment [9] (setting [16]) and -12.6% in experiment [9] (setting [17]).

In the case of `C[C@@H]1CC[C@H]2[C@H](C)[C@H]3CC[C@H]4C5[C@@H](O)CC6=CC(=O)CC[C@]6(C)[C@H]5C[C@H]4C3C(=O)N2C1` (some centres undefined), in experiment [1], the Potency result is “inactive”.

Consider `Cc1nc(-c2coc3c(O)c(O)ccc3c2=O)cs1`, for which the Potency entry in [1] is “inactive”.

In the case of `COCC(=O)N1CCC2(CC1)CCN(C(=O)Nc1cccc(C#N)c1)CC2`, the Potency was > 11.4 µM (inactive) in [2] and > 46 µM (inactive) in experiment [7]. In addition, the activity change, negative = inhibition in experiment [3] is -4.8% (inactive); in [5] it was -11.9% (inactive); in [9] it was 1.13% (inactive). For the same molecule, the Potency entry in experiment [4], in [8], in experiment [1] and in [12] was “inactive” throughout. In experiment [6], the activity, negative = inhibition was -4.23% (inactive). In addition, the result in experiment [15], in [10] and in [11] was inactive. In addition, the max response was determined as 4.68% in experiment [9] (setting [16]) and 4.41% in experiment [9] (setting [17]).

As for `OCC1=CC[N+]2(Cc3ccccc3)CCC(O)[C@@H]12` (some centres undefined), the Potency entry in [1] was “inactive”.

As for `COc1ccc(/C(=C\C(=O)O)c2nccc3cc(OC)c(OC)cc23)cc1OC`, the Potency entry in experiment [1] is “inactive”.
